Source: PubChem BioAssay (The Scripps Research Institute Molecular Screening Center)
TEAD-YAP block – TEAD-YAP interaction inhibition. HEK-TIYL cells, TEAD-Gal4/YAP UAS-luciferase luminescence. inhibition, % at 9.12 µM. actives 1.4% (n = 640,000); in the data active = inhibition above about 32%;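 also: 0% = median of test compound wells and 100% = reference inhibitor wells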
GPR151 ag – human GPR151 activation; AID 1508602; Q8TDV0; actives 1% (n = 650,000); PathHunter beta-arrestin GPR151 cells, luminescence; activation, % at 11.2 µM; in the data active = activation above about 4.9%;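 also: 0% = median of compound wells and 100% = cells with positive control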
Target sequence (Q8TDV0 whole entry, looked up): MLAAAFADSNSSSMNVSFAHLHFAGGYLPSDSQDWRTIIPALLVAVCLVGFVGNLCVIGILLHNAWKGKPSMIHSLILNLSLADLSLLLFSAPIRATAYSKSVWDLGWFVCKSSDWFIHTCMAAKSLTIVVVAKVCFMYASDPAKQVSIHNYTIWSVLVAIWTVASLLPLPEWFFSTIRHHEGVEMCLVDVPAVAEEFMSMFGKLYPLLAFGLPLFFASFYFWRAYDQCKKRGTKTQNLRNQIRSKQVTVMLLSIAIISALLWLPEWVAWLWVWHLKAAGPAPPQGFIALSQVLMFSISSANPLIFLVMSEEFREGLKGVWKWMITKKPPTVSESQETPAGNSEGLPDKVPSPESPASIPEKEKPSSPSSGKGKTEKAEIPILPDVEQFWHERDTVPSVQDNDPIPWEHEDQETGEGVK
MITF inh – inhibitors of human MITF | AlphaScreen MITF homodimerization, bead proximity signal | actives 0.91% (n = 650,000) | inhibition, % at 2.6 µM | AID 1259374 | O75030; in the data active = inhibition above about 50%;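 also: 0% = vehicle wells with protein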
FBW7 activator – human FBW7 E3 ligase activation, primary screen; Q969H0; AlphaScreen FBW7–phospho-cyclin E peptide binding, activator screen; actives 0.13% (n = 650,000); AID 1259310; normalized activity (activation), % at 26.1 µM; in the data active = normalized activity above about 1.9%;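 also: purified mutant Fbw7 with reduced substrate affinity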
GPR151 conf act – human GPR151 activation, confirmation screen | activation, % at 11.2 µM | AID 1508609 | GPR151 PathHunter beta-arrestin cells, luminescence, 90 min; % of EA-reagent control over plate median | 6,700 tested, under 10 active | shares compounds with GPR151 ag;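 active = mean percent activation across replicates above the confirmation screen cutoff of 4.91%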
GPR119 counter – activates human GPR119 in a GPR151 counter-screen; shares compounds with GPR151 ag; GPR119 PathHunter beta-arrestin cells, luminescence, 90 min; 0 = compound-well median, 100 = enzyme-acceptor control; activation, % at 11.2 µM; actives 0.3% (n = 6,700); AID 1508611;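 active = mean percent activation in the counterscreen above 29.09%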;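 also: counterscreen on off-target GPR119 to flag nonselective hits from the GPR151 activator screen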
* marks the source's active call; other numbers are inactive results; ! = a repeat was not active. Only some compounds are listed: those with a hit (about 3.5% of all), similar ones and a draw of the others.

How did O=C(Nc1nc(-c2ccccn2)cs1)c1ccccc1[N+](=O)[O-] do in these assays?
TEAD-YAP block: 54.1*; GPR151 ag: 5.4*; MITF inh: 43.7; FBW7 activator: -0.2; GPR151 conf act: -0.5; GPR119 counter: -7.5

What do the screens show for `CC(=O)Nc1ccc(NC(=O)C(C)Oc2cccc(C)c2)cc1` (stereo unspecified)?
TEAD-YAP block: 0.8; GPR151 ag: 0.4; MITF inh: 11.7; FBW7 activator: -0.1

What do the screens show for `CCOc1ccc(-c2cnc(N)n2C)cc1`?
TEAD-YAP block: -4.3; GPR151 ag: 5.4*; MITF inh: 11.1; FBW7 activator: -0.4; GPR151 conf act: 1.2; GPR119 counter: 7.0

How did Cc1noc(C)c1-c1nc(NCCOc2ccccc2)c2ncn(CCN3CCCC3=O)c2n1 do in these assays?
TEAD-YAP block: 5.4; GPR151 ag: 6.1*; MITF inh: 10.7; FBW7 activator: 0.0; GPR151 conf act: -0.2; GPR119 counter: -7.7

What do the screens show for `Cc1cc(N2CCOCC2)nc(N2CCN(C(=O)Cc3cccs3)CC2)n1`?
TEAD-YAP block: 11.1; GPR151 ag: 10.5*; MITF inh: 2.8; FBW7 activator: 0.3; GPR151 conf act: -0.9; GPR119 counter: -3.4

How did O=C(CSc1ccc(-c2ccccn2)nn1)Nc1ccc(F)c(F)c1 do in these assays?
TEAD-YAP block: -1.1; GPR151 ag: -2.3; MITF inh: 17.3; FBW7 activator: -1.9

How did CCOCCCNC(=S)N1CCC(NC(=O)c2ccco2)CC1 do in these assays?
TEAD-YAP block: -3.4; GPR151 ag: 5.9*; MITF inh: 5.8; FBW7 activator: 0.0; GPR151 conf act: 0.2; GPR119 counter: -1.6

What do the screens show for `CCOc1ccc(CN2CCNC(=O)C2CC(=O)NCC2(c3ccccc3)CCCC2)cc1` (stereo unspecified)?
TEAD-YAP block: 14.4; GPR151 ag: 8.0*; MITF inh: -6.5; FBW7 activator: 0.0; GPR151 conf act: -1.4; GPR119 counter: -18.5

How did O=C(c1cccs1)N1CC(C(=O)N2CCN(c3ccccc3Cl)CC2)C1 do in these assays?
TEAD-YAP block: 4.8; GPR151 ag: 0.9; MITF inh: 4.2; FBW7 activator: -0.2

How did COc1ccc(N2CCN(C(=O)C(c3ccccc3)c3ccccc3)CC2)nn1 do in these assays?
TEAD-YAP block: 2.9; GPR151 ag: 5.7*; MITF inh: 7.0; FBW7 activator: -0.2; GPR151 conf act: 0.9; GPR119 counter: 0.7

Results for CCN(CC)CC(O)COc1ccccc1Cl (stereo unspecified) ?
TEAD-YAP block: 4.8; GPR151 ag: -1.3; MITF inh: 17.6; FBW7 activator: 0.4

How did O=C1CSC(=S)N1c1ccc(F)cc1 do in these assays?
TEAD-YAP block: -0.5; GPR151 ag: -0.9; MITF inh: 7.7; FBW7 activator: 0.3

What do the screens show for `O=C(NCc1cccs1)NC1CC(=O)N(c2cccc(F)c2)C1` (stereo unspecified)?
TEAD-YAP block: 11.2; GPR151 ag: 5.0*; MITF inh: -2.9; FBW7 activator: -0.2; GPR151 conf act: 0.8; GPR119 counter: 5.6

What do the screens show for `COc1cc(C(=O)Nc2cc(C)c(O)cc2C)cc(OC)c1OC`?
TEAD-YAP block: 4.7; GPR151 ag: 6.1*; MITF inh: -6.0; FBW7 activator: 0.0; GPR151 conf act: 1.1; GPR119 counter: 4.2

What do the screens show for `O=C(NCCO)c1ccc2nc(-c3ccc(N4CCOCC4)nc3)sc2c1`?
TEAD-YAP block: 14.3; GPR151 ag: -1.0; MITF inh: -16.2; FBW7 activator: 0.3

How did NN1C(=O)c2ccccc2NC1C1CC=CCC1 (stereo unspecified) do in these assays?
TEAD-YAP block: -11.1; GPR151 ag: 20.4*; MITF inh: 15.6; FBW7 activator: 0.6; GPR151 conf act: -1.5; GPR119 counter: -8.8

How did CC(=O)c1ccc(NC(=O)CSc2nccn2-c2cc(C)ccc2C)cc1 do in these assays?
TEAD-YAP block: -5.9; GPR151 ag: 0.4; MITF inh: 0.5; FBW7 activator: 0.1

What do the screens show for `O=C(O)CCC/C=C\C[C@@H]1[C@@H](/C=C/[C@@H](O)C2Cc3ccccc3C2)[C@@H](F)C[C@@H]1O`?
GPR151 ag: 5.0*; MITF inh: 6.1; GPR151 conf act: -0.6; GPR119 counter: 2.1

What do the screens show for `CCCCC[C@H](O)/C=C/[C@H]1[C@H](O)CC(=O)[C@@H]1CCCCCCC(=O)NCCO`?
GPR151 ag: -0.2; MITF inh: -3.2

What do the screens show for `CC(=O)C1C2=C(CC(C)(C)CC2=O)OC2=C1C(=O)CC(C)(C)C2`?
TEAD-YAP block: -11.8; GPR151 ag: 6.7*; MITF inh: 2.5; FBW7 activator: -0.1; GPR151 conf act: -0.5; GPR119 counter: -3.7

What do the screens show for `CC1CCCCN1C(=O)Cn1c(=O)n(-c2ccc(F)cc2)c(=O)c2sccc21` (stereo unspecified)?
TEAD-YAP block: 8.2; GPR151 ag: 5.2*; MITF inh: -2.4; FBW7 activator: 0.0; GPR151 conf act: 0.1; GPR119 counter: -4.9

What do the screens show for `Cc1cc(N2CCN(C(=O)c3ccccc3Br)CC2)c(F)cc1[N+](=O)[O-]`?
TEAD-YAP block: 4.8; GPR151 ag: -0.4; MITF inh: -0.3; FBW7 activator: -0.1

Results for Cc1nn(-c2ccccc2)c2c1C(c1ccccc1F)C(C#N)=C(N)O2 (stereo unspecified) ?
TEAD-YAP block: 5.0; GPR151 ag: 0.6; MITF inh: 4.6; FBW7 activator: -0.6

What do the screens show for `CC(=O)CCc1ccc(OCCCCN2CCN(C)CC2)cc1`?
TEAD-YAP block: 4.8; GPR151 ag: 0.6; MITF inh: -5.0; FBW7 activator: -0.1

What do the screens show for `CN(c1cccc(NS(=O)(=O)c2ccc3ccccc3c2)c1)S(C)(=O)=O`?
TEAD-YAP block: 5.1; GPR151 ag: -0.4; MITF inh: -0.3; FBW7 activator: -0.1

How did Nn1c(CSc2nc3ccccc3o2)nnc1CSc1nc2ccccc2o1 do in these assays?
TEAD-YAP block: 4.0; GPR151 ag: -1.2; MITF inh: 0.4; FBW7 activator: -0.2

How did Cn1c(=O)c2c(nc(SCc3c(Cl)cccc3Cl)n2C)n(C)c1=O do in these assays?
TEAD-YAP block: -3.2; GPR151 ag: 0.1; MITF inh: -15.6; FBW7 activator: 0.1

How did O=S(=O)(c1ccc(F)cc1)N1CCSCC1 do in these assays?
TEAD-YAP block: -6.0; GPR151 ag: 5.8*; MITF inh: -6.8; FBW7 activator: -0.1; GPR151 conf act: 0.6; GPR119 counter: 11.6

What do the screens show for `O=C(Nn1c(SCC(=O)N2CCN(c3ccccc3)CC2)nc2ccccc2c1=O)c1ccc(F)cc1`?
TEAD-YAP block: -11.5; GPR151 ag: 0.0; MITF inh: 23.3; FBW7 activator: 0.7
